The whole screen tested about 54,000 sequences, of which about 3,300 (6.1%) were called active. Cut-off read from the data, not from the text of the source: active = GI50 up to about 1.1 µM and inactive = higher. A selection follows. Potency and affinity values are given separately.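 Results reflect a 48-hour exposure of cells in 96-well plates to compound at five concentrations. GI50 = concentration required for 50% inhibition of growth.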

This test relates to Malme-3M. The experiment in a line: NCI tumour cell line growth inhibition, 48 h.
The substance “[Bis(aminomethyl)pentamethylenesilane]tetrachloropaltinum(IV), CHEMBL2146204” had a GI50 of 1220 nM. On to “[Bis(aminomethyl)tetramethylenesilane]dichloropaltinum(II), CHEMBL2146205”, for which the GI50 came to 8590 nM. As for “[Bis(aminomethyl)dimethylsilane]tetrachloroplatinum(IV), CHEMBL2146190”, the figure is 2770 nM.

For “[Bis(aminomethyl)tetramethylenesilane]tetrachloropaltinum(IV), CHEMBL2146189”, the GI50 is 1620 nM.

The substance “cis-Bis[[(trimethylsilyl)methyl]amino]tetrachloroplatinum(IV), CHEMBL2146191” registered a GI50 of 2250 nM.

In turn, “mu-(1,7-nanodiamine-N,N')bis-(cis-aminedichloroplatimum (II)), CHEMBL2146215” came in with a GI50 of 2410 nM. “[Bis(aminomethyl)diethylsilane]tetrachloroplatinum(IV), CHEMBL2146203” returned a GI50 of 1220 nM.

As to CISPLATIN, CHEMBL11359, the GI50 is 1600 nM. Take “[Bis(aminomethyl)ethylmethylsilane]tetrachloroplatinum(IV), CHEMBL2146192”: the GI50 came out at 2080 nM. “[Bis(aminomethyl)pentamethylenesilane]dichloropaltinum(II), CHEMBL2146202” displayed a GI50 of 1540 nM.

Consider “[Bis(aminomethyl)dimethylsilane]dichloroplatinum (II), CHEMBL2146201”, for which the GI50 was found to be 17700 nM.

(Values after ChEMBL document CHEMBL1201862, “PubChem BioAssay data set” (2004).)
